# Assay results as given in PubChem BioAssay (NCI).
# Compounds without any hit were thinned out: in the full panel of roughly 83,000, 20% have a hit.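 Method: cells in 96-well plates; compound added at one concentration; 48 h incubation; percent growth measured; values under 10 scored active.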 Values without a mark were called inactive. The source made the active and inactive calls.
# System: HS 578T breast
# Test: NCI-60 one-dose screen, 48 h (100 = growth as untreated, 0 = no growth, -100 = all killed)
# Conditions: 10 µM unless noted
# Protocol: Growth inhibition of the HS 578T human tumor cell line is measured as a screen for anti-cancer activity. Cells are grown in 96 well plates and exposed to the test compound for 48 hours. Compounds are tested at a single concentration, which is 10^-5 M for most compounds. The reported endpoint is percent growth (GI% or GIPRCNT), where numbers from 0 - 100% represent growth inhibition, and numbers from -100% - 0 represent cell death. For example, a value of 40 represents 60% growth inhibition. A value of 0 means no net growth occurred over the course of the experiment. A value of -40 indicates 40% of cells at the beginning of the experiment died by the end of the experiment. A value of -100 means all cells are dead at the end of the experiment.
# NCI-60 Human Tumor Cell Lines Screen was performed using the standard one-dose NCI protocol, which is described in more detail at https://dtp.cancer.gov/discovery_development/nci-60/default.htm.
# Compounds with GIPRCNT values below 10 were considered active. Activity score was based on GIPRCNT using the following formula: […]
# Score is 0 for GIPRCNT values of 100 or above, 50 for GIPRCNT values of 0, and 100 for GIPRCNT values of -100.
row,Compound,growth
1,CC(=O)OCC1OC(OC2C(COC(C)=O)OC(OCCC[S-])C(OC(C)=O)C2OC(C)=O)C(OC(C)=O)C(OC(C)=O)C1OC(C)=O.[Au+].c1ccc(CN2[CH-]N(Cc3ccccc3)C(c3ccccc3)=C2c2ccccc2)cc1 (stereo not given),47.5%
2,Nc1ccc2c(c1)C(=O)C(=O)c1c-2nc2ccccn12,-6.56% (active)
3,C=C1C(=O)O[C@H]2[C@H]1CC/C(COC(=O)CCCCCCCCC(=O)OC/C1=C/CC[C@@]3(C)O[C@H]3[C@H]3OC(=O)C(=C)[C@@H]3CC1)=C\CC[C@@]1(C)O[C@@H]21,10.3%
4,CC(C)C[C@H](C(=O)O)N(C)C(=O)[C@@H]1CCCN1C(=O)[C@H](C)OC(=O)[C@H](CCC(N)=O)NC(=O)[C@@H]1CCC(=O)N1,107%
5,c1ccc(Sc2ncccn2)nc1,94%
6,O=C1CC23OC(C(O)c4ccccc4N12)C1C(c2ccccc2)=NOC13 (stereo not given),52.2%
7,COc1cc(/C=C/C(=O)c2ccc(NC(=O)CSc3nnc(-c4cc(OC)c(OC)c(OC)c4)n3-c3ccccc3)cc2)cc(OC)c1OC,83.1%
8,OCCNc1nc(NCCO)nc(Nc2ccc(C3=NN(c4cc(Cl)cc(Cl)c4)C(c4ccc(C(F)(F)F)cc4)C3)cc2)n1 (stereo not given),43.6%
9,Fc1ccc(N/N=C/c2ccc(-n3cccn3)cc2)cc1,108%
10,COC(=O)c1cc2c3c(cc(O)c2[nH]1)N(C(=O)C1Cc2cc(OC)c(OC)c(OC)c2N1)CC3CCl (stereo not given),1.21% (active)
11,Cc1nnc(/N=C2\NC(=O)/C(=C/c3ccc(N(C)C)cc3)S2)s1,85.6%
12,N#Cc1nc(-c2ccccc2)oc1S(=O)(=O)NCC(c1ccc(Cl)cc1)N1CCCCC1 (stereo not given),102%
13,O=CN1N=C(c2ccc(F)cc2)CC1c1cccc(Nc2ccnc3cc(C(F)(F)F)ccc23)c1 (stereo not given),73.5%
14,O=C(Nc1ccc(S(=O)(=O)NC2CCCCCC2)cc1)C(c1ccccc1)S(=O)(=O)c1ccc(F)cc1 (stereo not given),-2.41% (active)
15,O=C(/C(=C/c1ccc([N+](=O)[O-])cc1)SCc1ccccc1)c1ccc(Cl)cc1,75.7%
16,COc1ccc(C2C(c3ccccc3)C(=O)N2c2cc(OC)c(OC)c(OC)c2)cc1I (stereo not given),22.1%
17,COc1ccc(Nc2cc(NC(=O)CNc3cc(OC)c(Cl)c(OC)c3Cl)ncn2)cc1,83.4%
18,C=C1C(=O)O[C@H]2[C@H]1CC/C(COC(=O)n1ccnc1)=C\CC[C@@]1(C)O[C@@H]21,99.2%
19,N#Cc1c(-c2ccc(F)cc2)nc(N=Nc2c(O)[nH]c3ccccc23)nc1N1CCOCC1,38.5%
20,Oc1ccccc1-c1nc2c3ccccc3c3ccccc3c2o1,89.5%

row,Compound,growth
1,Cc1cccc(NC(=O)c2sc3nc4c(cc3c2N)CN(Cc2ccccc2)CC4)c1C,30.8%
2,CCOC(=O)C(=Cc1c(-c2ccccc2)[nH]c2ccccc12)C(=O)OCC,59.5%
3,COc1ccc(/C=C(/C(=O)N2CCCC2)c2cc(OC)c(OC)c(OC)c2)cc1,27.8%
4,O=C(CCc1nnco1)c1nc2ccc([N+](=O)[O-])cc2[nH]1,102%
5,O=C(C[n+]1cccc2cc(Cl)ccc21)c1ccc2c(c1)CCCC2,37.5%
6,O=C(/C(=C/c1ccc([N+](=O)[O-])cc1)SCc1ccc(Cl)cc1)c1ccc(F)cc1,27.9%
7,C#C[C@@]1(O)[C@@H](CO)O[C@@H](n2cnc3c(-c4ccccc4)ncnc32)[C@@H]1O,113%
8,N#Cc1c(-c2ccc(F)cc2)nc(N=Nc2c(O)[nH]c3ccc(Cl)cc23)nc1N1CCOCC1,15.5%
9,O=c1[nH]c2ccccc2cc1-c1nc2ccc(Cl)cc2[nH]1,46.1%
10,CCOC(=O)c1c(-c2ccc(O)cc2)c(C#N)c2c(C#N)c(N)nn2c1N,70.2%
11,NC(=O)CN1C(=O)c2ccccc2C1=O,104%
12,S=C(Nc1ccccc1)c1ccccn1,101%
13,CC(C)(C#N)c1cc(F)cc(C(=O)Nc2cc(Nc3ncccc3-c3ncnc4nc[nH]c34)ccc2F)c1,39.9%
14,O=C(O)c1cc(N=Nc2ccc(-c3ccc(N=Nc4c(S(=O)(=O)O)cc5ccc(Nc6ccccc6)cc5c4O)cc3)cc2)ccc1O,106%
15,OCCNc1nc(NCCO)nc(Nc2ccc(C3=NN(c4cc(Cl)cc(Cl)c4)C(c4ccc(Cl)cc4)C3)cc2)n1 (stereo not given),11.6%
16,CCc1c(C(=O)N[C@@H](C(=O)OCc2ccccc2)C(C)O)[nH]c2ccc(Cl)cc12 (stereo not given in full),40.6%
17,CC1CCN(CCCCCOc2ccc3oc4ccccc4c(=O)c3c2)CC1,70.3%
18,CC1CCCN(CCCCCOc2ccc3oc4ccc(Cl)cc4c(=O)c3c2)C1 (stereo not given),84.7%
19,Cc1cccc(C)c1NCc1nnc(-c2ccc(O)cc2)o1,-4.35% (active)
20,COc1ccc2c(c1)Oc1nc(N)c(C#N)c(N)c1C2Sc1ccc(O)cc1 (stereo not given),109%
